Compounds without any hit were thinned out: in the full panel of roughly 79,000, 15% have a hit. Active and inactive are the calls of the source. No stated cut-off is given here; in the data, active means growth inhibition above about 70%; inactive means the rest.
What was measured:
[1] = NCI Yeast Anticancer Drug Screen. Data for the wt1 strain (AID 149);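 further: 0% = growth of vehicle-treated wt1 cultures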; conditions: S. cerevisiae wt1 strain (SPY 50644) growth inhibition, stronger effect = higher value
Summary of the method: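 Growth inhibition read against vehicle controls after compound exposure of the wt1 yeast strain.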

[2] = NCI Yeast Anticancer Drug Screen. Data for the rad50EPP+ strain (AID 151);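 further: 0% = growth of vehicle-treated control cultures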; conditions: S. cerevisiae rad50 mutant strain, stronger effect = higher value
Summary of the method: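 Compounds were applied to the rad50EPP+ yeast strain, which bears a defined DNA repair alteration, and growth inhibition was determined relative to vehicle-treated cultures.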

[3] = NCI Yeast Anticancer Drug Screen. Data for the mgt1 strain (AID 153); conditions: S. cerevisiae mgt1 mutant growth inhibition, stronger effect = higher value
Summary of the method: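 Strain: mgt1 yeast, one of a set carrying defined DNA damage repair or cell cycle control alterations. Compound-treated growth compared with vehicle.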

[4] = NCI Yeast Anticancer Drug Screen. Data for the rad50 strain (AID 155);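 further: 0% = growth of vehicle-only cultures of the same strain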; conditions: S. cerevisiae rad50 strain growth inhibition, stronger effect = higher value
Summary of the method: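 Readout: growth inhibition relative to vehicle-treated cultures. Compound exposure was carried out in a genetically defined yeast strain deficient in DNA damage repair.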

[5] = NCI Yeast Anticancer Drug Screen. Data for the mec2-1 strain (AID 157); conditions: S. cerevisiae mec2-1 strain, stronger effect = higher value
Summary of the method: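 Strain: mec2-1 (DNA repair/cell cycle alteration). Compound exposure, then growth measured; inhibition expressed relative to vehicle.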

[6] = NCI Yeast Anticancer Drug Screen. Data for the rad14 strain (AID 159);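 further: 0% = growth of vehicle-treated control cultures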; conditions: S. cerevisiae rad14 strain growth inhibition, stronger effect = higher value
Summary of the method: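 Growth inhibition vs vehicle controls; genetically altered yeast strain (DNA damage repair defect) treated with test compounds.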

[7] = NCI Yeast Anticancer Drug Screen. Data for the sgs1 mgt1 strain (AID 161);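 further: 0% = growth of cultures given vehicle only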; conditions: S. cerevisiae sgs1 mgt1 strain, stronger effect = higher value
Summary of the method: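 Genetically altered yeast, compound exposure, growth inhibition relative to vehicle.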

[8] = NCI Yeast Anticancer Drug Screen. Data for the CLN2oe strain (AID 163);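 further: 0% = growth of vehicle-only control cultures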; conditions: S. cerevisiae CLN2oe strain, stronger effect = higher value
Summary of the method: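 Growth of a genetically modified yeast strain is measured after compound exposure and compared with cultures given vehicle alone.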

[9] = NCI Yeast Anticancer Drug Screen. Data for the cln2 rad14 strain (AID 165);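 further: 0% = growth equal to vehicle treated cultures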; conditions: S. cerevisiae cln2 rad14 strain, stronger effect = higher value
Summary of the method: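 Compounds are applied to the cln2 rad14 yeast strain, and growth is then compared with that of vehicle-treated cultures to give inhibition.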

[10] = NCI Yeast Anticancer Drug Screen. Data for the bub3 strain (AID 167); conditions: S. cerevisiae bub3 mutant strain, stronger effect = higher value
Summary of the method: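 Readout: yeast growth inhibition, expressed relative to vehicle-only wells. The test organism is a mutant strain from a panel with lesions in DNA repair or checkpoint genes.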

[11] = NCI Yeast Anticancer Drug Screen. Data for the wt2 strain (AID 169);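 further: 0% = growth of vehicle-treated yeast cultures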; conditions: S. cerevisiae wt2 strain growth inhibition, stronger effect = higher value
Summary of the method: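 This strain belongs to a panel of yeast strains with defined genetic alterations in DNA damage repair or cell cycle control. Compounds are applied, and growth inhibition is measured against vehicle-treated cultures.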

[12] = NCI Yeast Anticancer Drug Screen. Data for the mlh1 strain (AID 171);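 further: 0% = growth of vehicle-treated control cultures of the same strain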; conditions: S. cerevisiae mlh1 strain growth inhibition, stronger effect = higher value
Summary of the method: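 Growth of the mutant yeast strain after compound exposure, expressed as inhibition relative to vehicle-only controls.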

[13] = NCI Yeast Anticancer Drug Screen. Data for the sgs1 strain (AID 173);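 further: 0% = growth of vehicle-only control cultures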; conditions: S. cerevisiae sgs1 mutant, stronger effect = higher value
Summary of the method: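 Growth of a yeast strain bearing a defined genetic alteration is measured after compound treatment. Inhibition is expressed relative to vehicle-only controls.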

[14] = NCI Yeast Anticancer Drug Screen. Data for the mlh1 rad18 strain (AID 175); conditions: S. cerevisiae mlh1 rad18 strain growth inhibition, stronger effect = higher value
Summary of the method: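 Read-out is yeast growth inhibition, calculated against vehicle-only controls. The compound was applied to a strain engineered with DNA damage repair alterations.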

[15] = NCI Yeast Anticancer Drug Screen. Data for the rad18 strain (AID 177); conditions: S. cerevisiae rad18 mutant growth inhibition, stronger effect = higher value
Summary of the method: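 Growth of the mutant yeast strain after compound exposure, normalised to vehicle-only cultures.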

[16] = at 5.0 µM (retest, dose inferred, filed as 0.5)
[17] = at 50.0 µM (retest, dose inferred, filed as 5.0)

Measured: growth inhibition

COC1=CCC23C(=O)C=CC(=O)C2(C1)C(=O)c1ccccc1C3=O (stereo not drawn)
active: [1]; at 100.0 µM 93% | [3]; at 100.0 µM 93% | [4]; [17] 72% | [4]; at 100.0 µM 87% | [5]; [17] 88% | [5]; at 100.0 µM 91% | [6]; at 100.0 µM 92% | [7]; [17] 76% | [7]; at 50.0 µM 74.7% | [8]; at 100.0 µM 92% | [10]; [17] 78% | [10]; at 50.0 µM 74.4% | [10]; at 100.0 µM 91% | [11]; at 100.0 µM 93% | [12]; at 100.0 µM 95% | [13]; at 100.0 µM 93% | [14]; [17] 84% | [15]; at 100.0 µM 83%
inactive: [1]; at 1.2 µM -34% | [1]; at 3.7 µM -24% | [1]; at 11.0 µM -16% | [1]; at 33.0 µM -1% | [2]; at 1.2 µM 19% | [2]; at 3.7 µM 17% | [2]; at 11.0 µM 25% | [2]; at 33.0 µM 30% | [2]; at 100.0 µM 62% | [3]; at 1.2 µM -24% | [3]; at 3.7 µM -14% | [3]; at 11.0 µM 6% | [3]; at 33.0 µM 40% | [4]; at 1.2 µM -27% | [4]; at 3.7 µM -47% | [4]; [16] 19% | [4]; at 11.0 µM 12% | [4]; at 33.0 µM 52% | [4]; at 50.0 µM 65.8% | [5]; at 1.2 µM 8% | [5]; at 3.7 µM -4% | [5]; [16] 20% | [5]; at 11.0 µM -11% | [5]; at 33.0 µM 34% | [5]; at 50.0 µM 55.5% | [6]; at 1.2 µM -24% | [6]; at 3.7 µM 2% | [6]; at 11.0 µM 1% | [6]; at 33.0 µM 50% | [7]; [16] -2% | [8]; at 1.2 µM 17% | [8]; at 3.7 µM 8% | [8]; at 11.0 µM 18% | [8]; at 33.0 µM 38% | [9]; [16] 0% | [9]; [17] -49% | [9]; at 50.0 µM 36.5% | [10]; at 1.2 µM -30% | [10]; at 3.7 µM -38% | [10]; [16] 2% | [10]; at 11.0 µM -29% | [10]; at 33.0 µM 15% | [11]; at 1.2 µM -11% | [11]; at 3.7 µM -5% | [11]; at 11.0 µM 23% | [11]; at 33.0 µM 40% | [12]; at 1.2 µM -11% | [12]; at 3.7 µM -25% | [12]; at 11.0 µM -2% | [12]; at 33.0 µM 54% | [13]; at 1.2 µM 10% | [13]; at 3.7 µM -6% | [13]; at 11.0 µM 24% | [13]; at 33.0 µM 61% | [14]; [16] 26% | [14]; at 50.0 µM 68.2% | [15]; at 1.2 µM -21% | [15]; at 3.7 µM -20% | [15]; at 11.0 µM 32% | [15]; at 33.0 µM 44%

Reference: PubChem BioAssay (NCI)
